# Screening results: PubChem, National Center for Advancing Translational Sciences (NCATS)
# Compounds with a hit are over-represented: about 7.4% of the library has one in this group of screens.
# NPC1 prom act: qHTS Assay for NPC1 Promoter Activators | Huh7 NPC1 promoter luciferase reporter, 24 h | Potency, µM (series often up to 9.22 µM), hits mostly activators | 2.4% of 320,000 active; further: nearly all actives have a fitted effect of over 60% in size
#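 In 1536-well qHTS, Huh7 cells harboring an NPC1 promoter–luciferase construct received compound for 24 h; activation was quantified by luminescence following luciferase reagent addition.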
# Rab9 prom act: qHTS Assay for Rab9 Promoter Activators | Huh7 Rab9 promoter-luciferase reporter, luminescence, 24 h | Potency, µM (highest dose often 9.22 µM), actives largely listed as activators | 2.8% of 320,000 active; further: nearly all actives have a fitted effect of over 60% in size
#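 Steps: seed 1500 Huh7 Rab9-luc cells per well, rest 2 h at 37 °C; add compound in DMSO; incubate 24 h; add luciferase reagent, 10 min ambient; read luminescence.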
# SMN2 splice enh: qHTS Assay for Enhancers of SMN2 Splice Variant Expression; HEK293 SMN2-luciferase splicing reporter, luminescence, 30-36 h; Potency, µM (series often up to 46.1 µM), most hits filed as activators; 2.8% of 210,000 active; AID 1458, 2008; further: nearly all actives have a fitted effect of over 55% in size
#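 qHTS luciferase splicing reporter: luminescence rises when SMN2 exon 7 is included in transfected HEK293 cells. Compound exposure lasted 30-36 h at 37C, with 4.5 mM final sodium butyrate as control, followed by a ONE-Glo read.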
# KinaseGlo FLuc: Counterscreen for Luciferase (Kinase-Glo TM) Inhibition | Luciferin 4-monooxygenase (Photuris pensylvanica), Q27757 | Kinase-Glo luciferase, ATP luminescence, 8 min | Potency, µM (titrated, usually from 38.3 µM), usual class: inhibitors | 0.28% of 200,000 active; further: nearly all actives have a fitted effect of over 60% in size
#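 Light output from Kinase-Glo luciferase with luciferin and 10 uM ATP in 50 mM imidazole pH 7.2, KCl, MgCl2, Tween 20, BSA; compound pin-delivered, 8-min ambient incubation, then luminescence read.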
# FLuc counter: qHTS profiling assay for firefly luciferase inhibitor/activator using purifed enzyme and Km concentrations of substrates (counterscreen for miR-21 project); Potency, µM (titrated, usually from 57.5 µM), most hits filed as inhibitors; purified FLuc, Km substrates, luminescence inhibition; 6.9% of 360,000 active; AID 588342, 2011; further: nearly all actives have a fitted effect of over 55% in size
# Target sequence (P08659 whole entry, looked up): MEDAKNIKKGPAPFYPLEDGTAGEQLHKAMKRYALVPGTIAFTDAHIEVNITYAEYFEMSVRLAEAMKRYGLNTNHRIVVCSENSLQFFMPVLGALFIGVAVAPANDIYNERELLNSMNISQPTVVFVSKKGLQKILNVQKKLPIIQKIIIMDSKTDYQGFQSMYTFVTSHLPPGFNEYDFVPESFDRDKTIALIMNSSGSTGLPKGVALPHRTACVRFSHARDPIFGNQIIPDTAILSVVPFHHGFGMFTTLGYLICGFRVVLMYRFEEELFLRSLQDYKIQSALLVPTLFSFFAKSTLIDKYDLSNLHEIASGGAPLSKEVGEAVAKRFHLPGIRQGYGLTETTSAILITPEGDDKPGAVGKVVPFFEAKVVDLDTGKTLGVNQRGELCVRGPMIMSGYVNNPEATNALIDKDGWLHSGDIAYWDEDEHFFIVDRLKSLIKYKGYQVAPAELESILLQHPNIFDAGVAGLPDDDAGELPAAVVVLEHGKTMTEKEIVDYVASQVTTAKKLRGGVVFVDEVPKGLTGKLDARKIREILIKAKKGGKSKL
#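 Biochemical qHTS of compounds, final roughly 60 µM downward over six points, against 10 nM purified firefly luciferase using Km concentrations of substrates (10 uM D-luciferin, 10 uM ATP) in Tris acetate pH 7.5 buffer; luminescence output.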
# ELG1 genotox: qHTS screen for small molecules that induce genotoxicity in human embryonic kidney (HEK293T) cells expressing luciferase-tagged ELG1; HEK293T ELG1-luciferase reporter, luminescence, 16 h; Potency, µM (series often up to 46 µM), most hits filed as activators; 1.3% of 330,000 active; AID 504466, 2011; further: nearly all actives have a fitted effect of over 60% in size
#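 Reporter readout depends on ELG1 protein level, which increases with genetic stress. After 16 hr compound exposure at 37 °C, luciferase activity was quantified using ONE-Glo.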
# A number is an active result; - = inactive; ? = inconclusive; . = not tested or not shown; [ ] = remark or other dose. The call rests on the fitted dose curve; in most records, active means well fitted curve in the direction sought with a large enough effect; inconclusive means small, poorly fitted or top-dose-only effect, or another doubt; inactive means no such curve, though single readings can be large; an effect the other way counts as inactive or inconclusive.
SMILES,NPC1 prom act,Rab9 prom act,SMN2 splice enh,KinaseGlo FLuc,FLuc counter,ELG1 genotox
Cc1cc2cc(CNC(=O)Nc3cccc(Cl)c3)ccc2n1C,-,-,-,-,-,23µM
CCn1cc(C(=O)NC2CCC(C)CC2)c(=O)c2cc(S(=O)(=O)N3CCCCC3)ccc21 (stereo not given),?,?,13µM,-,21µM,-
CC(C)NC(=O)c1cc2c(s1)CCCC2,-,-,-,-,?,-
COc1ccc(CNC(=O)CSc2nnc(NC(=O)c3ccccc3F)s2)cc1,3.2µM,2.2µM,.,.,11µM,?
CCCCC(=O)Nc1ccc2c(c1)nc1n2CCSC1,3.55µM,3.55µM,?,-,23.9µM,7.31µM
Cc1[nH]c2ccccc2c1/C=N/NC(=O)c1cc(-c2ccccc2)n[nH]1,-,-,.,.,24µM,-
CCOC(=O)COc1ccc(CC)cc1C(=O)c1ccn2nc(-c3ccc(Cl)cc3)cc2n1,.,.,-,.,-,.
O=c1oc2ccccc2cc1-c1csc(NN=C2CCCC2)n1,-,-,-[1.84 µM],-,-,-
CCOC(=O)Nc1sc2c(c1C#N)CCC(C)C2 (stereo not given),2.82µM,3.16µM,-,-,10.7µM,?
COc1cc(OC)c(C(=O)Nc2ccc3ccccc3c2)cc1OC,?,2.5µM,.,.,4.8µM,?
Cc1csc(SCC(=O)Nc2sccc2C(N)=O)n1,?,?,12.6µM,-,?,?
COc1ccc(C(=O)Nc2ccc(NC(=O)C3CC3)cn2)cc1,-,-,.,.,?,-
Cc1ccc(C(=O)COC(=O)CNC(=O)c2cccs2)cc1,.,.,-,-,-,.
CCC(C(=O)Nc1cc(-c2nc3cccnc3s2)ccc1C)c1ccccc1 (stereo not given),.,.,.,.,11µM,.
Cc1ccc2c(=O)cc(C(=O)Nc3nnc(CC(C)C)s3)oc2c1C,.,.,-,.,?,.
O=c1nccc(N/N=C/c2ccccc2O)[nH]1,-,-,.,.,?,-
O=C(O)C[C@@H](C(=O)O)C1c2ccccc2-c2ccccc21,.,.,-[9.22 µM],-[7.66 µM],.,.
COc1ccc(C(=O)N=c2sc3ccccc3n2C)cc1,3.2µM,2.5µM,2.5µM,-,1.7µM,?
c1cncc(-c2cc(-c3cc(-c4cccnc4)n[nH]3)[nH]n2)c1,.,.,-[9.22 µM],-[7.66 µM],.,.
O=C(NCCc1ccccc1)c1ccc2c(c1)N(Cc1ccc(Cl)cc1)C(=O)c1ccccc1S2(=O)=O,.,.,-,.,-,.
CC(=O)Oc1ccc2nc(-c3cccs3)oc(=O)c2c1,-,-,-,-,?,-
COc1ccc(-n2nc(C(=O)NCC(=O)NC3CCCC(C)C3C)c3ccccc3c2=O)cc1 (stereo not given),-,-,.,.,?,-
O=C(COC(=O)/C=C/c1nc2ccccc2s1)Nc1cccc2ccccc12,-,-,-,-,-,-
Cc1cc(C(=O)CSc2nnc(-c3cccnc3)n2-c2ccccc2)c(C)n1CC1CCCO1 (stereo not given),-,?,-,-,19µM,-
COC(=O)c1ccc2nc(NC(=O)C3CC3)sc2c1,2.2µM,?,.,.,19µM,?
SMILES,NPC1 prom act,Rab9 prom act,SMN2 splice enh,KinaseGlo FLuc,FLuc counter,ELG1 genotox
O=C(O)CNS(=O)(=O)c1cccc(Cl)c1,-,-,.,.,-,-
O=C(COC(=O)C12CC3CC(CC(O)(C3)C1)C2)Nc1cccc(Br)c1,-,-,.,.,13µM,-
CNc1ccccc1C(=O)OCC(=O)c1ccccc1,-,-,?,-,7.6µM,-
CC(C)c1ccc2c(c1)C1(NN=C(c3ccccc3)S1)C(=O)N2 (stereo not given),-,-,-,-,17µM,-
CCOC(=O)c1cc(OC(=O)c2cccc(F)c2)n(-c2ccccc2)n1,.,.,-,.,-,.
N#Cc1ccc(/C=N/NC(=O)c2cc(-c3cccs3)nc3ccccc23)cc1,-,-,-,-,6.7µM,-
CCN1C(=O)/C(=C/c2cnn(CC)c2C)SC1=S,-,-,-,-,?,?
O=C(NNc1c2ccccc2nc2ccccc12)c1ccc(O)cc1,-,-,-,-,17µM,-
O=C(Nc1ccccc1)c1ccc(NC(=O)C2CC2)cc1,1.6µM,2.8µM,.,.,7.6µM,21µM
COc1cccc(-n2cc(C(=O)Oc3cccc(C(F)(F)F)c3)c3ccccc3c2=O)c1,.,.,.,.,-,.
O=c1cc(-c2cccc(O)c2O)oc2ccccc12,.,.,.,-,.,.
COCc1cc(C)nc2sc(C(=O)Nc3nccs3)c(N)c12,?,?,-,-,16.9µM,-
COc1ccc(NC(=O)c2cc(C(C)C)on2)cc1OC,-,-,-,-,?,?
CC1(OC(=O)C2CCCC2)C(=O)C=C2C=C(c3ccsc3)N(c3cccc(C#N)c3)C=C2C1=O (stereo not given),.,.,-[9.22 µM],-[7.66 µM],.,.
CC(C)C(=O)Nc1ccc(NC(=O)CCc2ccccc2)cn1,-,-,-,-,-,-
O=C(CCN1C(=O)/C(=C/C=C/c2ccccc2)SC1=S)Nc1cccnc1,-,?,?,-,1.1µM,?
O=C(Cc1ccccc1F)Nc1nc(-c2cccs2)cs1,?,?,-,-,11µM,?
Cc1ccc(NC(=O)c2oc3ccccc3c2NC(=O)C2CCCO2)cc1C (stereo not given),2.8µM,2.5µM,13µM,-,?,-
CC(=O)c1c(C)[nH]c(C(=O)N2c3ccccc3CC2C)c1C (stereo not given),-,-,-,-,-,-
O=S(=O)(c1ccc2c(c1)OCCO2)N1CCN(S(=O)(=O)c2ccc3c(c2)OCCO3)CC1,0.355µM,0.398µM,.,.,0.601µM,.
COc1cc(NC(=O)c2ccc3c(c2)OCCO3)ccc1NC(=O)c1ccco1,-,-,.,-,3.38µM,-
CCOC(=O)Cc1csc(NC(=O)COc2ccc3c(c2)CCC3)n1,-,-,.,.,12µM,-
O=C1C(=O)c2ccccc2C(O)=C1Cc1ccccc1,.,.,-[9.22 µM],-[7.66 µM],.,.
CCc1ccc(C(=O)N/N=C(\C)c2ccncc2)s1,3.55µM,3.16µM,.,.,16.9µM,?
Brc1ccc(-c2cn3ccccc3n2)cc1,0.708µM,0.398µM,.,.,0.757µM,?
O=S(=O)(Nn1c(O)c(C=C2N=c3ccccc3=N2)sc1=S)c1ccccc1,-,-,.,.,15µM,-
O=C(O)COc1ccc(/C=C/c2nc3ccc([N+](=O)[O-])cc3s2)cc1,-,-,.,.,4.78µM,-
COc1ccc(/C=C/C(=O)c2ccc[nH]2)cc1OC,?,3.2µM,?,-,12µM,21µM
CC(C)Cc1nnc(NC(=O)C23CC4CC(CC(C4)C2)C3)s1,-,-,.,.,-,-
CCOc1ccc2ncc3c(-c4ccccc4)nn(CC(=O)Nc4cccc(F)c4)c3c2c1,.,.,.,.,-,.
